Values joined by “and” are separate entries in the source; they are usually repeats but may differ in a detail not shown here. Equal entries are not always repeated. Results filed as inconclusive are left out. Active and inactive are the calls of the source. Unless noted, calls follow the shape of the dose curve; as a rule, active = well fitted curve in the direction sought with a large enough effect; inconclusive = small, poorly fitted or top-dose-only effect, or another doubt; inactive = no such curve, though single readings can be large; an effect the other way counts as inactive or inconclusive.
Experiments:
[1] = target: Glucocorticoid receptor (Homo sapiens) (UniProt P04150); assay: GR-GFP Redistribution (AID 450;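 active = compounds whose dose series gives a full or clear partial fitted curve of increased nuclear translocation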; also: potency is read from the fitted curve at half-maximal effect); details: U2OS GR-GFP nuclear translocation, laser cytometry, 2 h
Sequence of Glucocorticoid receptor (Homo sapiens) (P04150 whole entry, looked up, the tested form may be a part): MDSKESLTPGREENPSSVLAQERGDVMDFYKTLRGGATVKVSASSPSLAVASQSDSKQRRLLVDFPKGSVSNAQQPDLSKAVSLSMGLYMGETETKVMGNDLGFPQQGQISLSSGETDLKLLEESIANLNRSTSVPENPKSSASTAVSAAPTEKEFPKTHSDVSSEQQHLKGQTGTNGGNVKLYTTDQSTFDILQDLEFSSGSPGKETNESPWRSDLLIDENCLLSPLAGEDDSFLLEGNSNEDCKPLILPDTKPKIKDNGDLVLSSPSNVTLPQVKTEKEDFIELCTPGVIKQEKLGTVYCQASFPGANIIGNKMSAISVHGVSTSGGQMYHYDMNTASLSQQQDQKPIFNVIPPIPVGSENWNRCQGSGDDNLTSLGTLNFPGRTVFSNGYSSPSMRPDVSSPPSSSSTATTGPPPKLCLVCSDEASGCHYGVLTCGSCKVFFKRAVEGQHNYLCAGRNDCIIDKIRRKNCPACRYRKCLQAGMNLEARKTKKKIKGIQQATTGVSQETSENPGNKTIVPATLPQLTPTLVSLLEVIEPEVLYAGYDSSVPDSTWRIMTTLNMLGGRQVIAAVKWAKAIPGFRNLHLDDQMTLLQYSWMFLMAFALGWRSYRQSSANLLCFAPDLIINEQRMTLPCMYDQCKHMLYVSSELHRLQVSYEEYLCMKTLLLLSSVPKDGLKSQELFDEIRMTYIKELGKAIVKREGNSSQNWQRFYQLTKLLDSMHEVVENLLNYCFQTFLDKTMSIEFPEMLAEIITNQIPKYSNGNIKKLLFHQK

[2] = target: Glucocorticoid receptor (Homo sapiens) (UniProt P04150); assay: GR-EFC Redistribution (AID 451; calls by dose curve; also: potency is read from the fitted curve at half-maximal effect); details: CHO-K1 GR-EFC translocation, beta-gal luminescence, 2 h
Method in brief: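 Translocation of GR-ED fusion to nuclear EA restores b-gal, read by luminescence after 1 h room-temperature detection. Engineered CHO-K1 biosensor cells, 1,000/well, exposed 2 h at 37 C to titrations up to 46 uM final.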

[3] = target: Mitogen-activated protein kinase 10 (Mus musculus) (UniProt Q61831); assay: JNK3 AlphaScreen Assay (AID 530; active = well fitted curve in either direction with a large enough effect, not every such curve was filed as active;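 also: kinase came from lysate of stimulated human HepG2 cells; signal reports phosphorylation of biotinylated GST-cJun 1-79 at Ser73 with 10 µM ATP; % is scaled to controls: 0 for no effect and ±100 for the full control effect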)
Method in brief: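 qHTS titrations with 15 min compound pre-incubation before adding ATP (10 uM final). Read-out: AlphaScreen of Ser73-phosphorylated biotin-GST-cJun using HepG2 lysate JNK3 activated by IL-1β and TNFα.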

[4] = target: 3',5'-cyclic-AMP phosphodiesterase 4B (Homo sapiens) (UniProt Q07343); assay: qHTS Assay for Inhibitors of PDE-IV (AID 607; active = well fitted activation curve with a large enough effect in the main read-out, with a control signal flat, not every such curve was filed as active; also: % of control where 0% means no effect)
Sequence of 3',5'-cyclic-AMP phosphodiesterase 4B (Homo sapiens) (Q07343 whole entry, looked up): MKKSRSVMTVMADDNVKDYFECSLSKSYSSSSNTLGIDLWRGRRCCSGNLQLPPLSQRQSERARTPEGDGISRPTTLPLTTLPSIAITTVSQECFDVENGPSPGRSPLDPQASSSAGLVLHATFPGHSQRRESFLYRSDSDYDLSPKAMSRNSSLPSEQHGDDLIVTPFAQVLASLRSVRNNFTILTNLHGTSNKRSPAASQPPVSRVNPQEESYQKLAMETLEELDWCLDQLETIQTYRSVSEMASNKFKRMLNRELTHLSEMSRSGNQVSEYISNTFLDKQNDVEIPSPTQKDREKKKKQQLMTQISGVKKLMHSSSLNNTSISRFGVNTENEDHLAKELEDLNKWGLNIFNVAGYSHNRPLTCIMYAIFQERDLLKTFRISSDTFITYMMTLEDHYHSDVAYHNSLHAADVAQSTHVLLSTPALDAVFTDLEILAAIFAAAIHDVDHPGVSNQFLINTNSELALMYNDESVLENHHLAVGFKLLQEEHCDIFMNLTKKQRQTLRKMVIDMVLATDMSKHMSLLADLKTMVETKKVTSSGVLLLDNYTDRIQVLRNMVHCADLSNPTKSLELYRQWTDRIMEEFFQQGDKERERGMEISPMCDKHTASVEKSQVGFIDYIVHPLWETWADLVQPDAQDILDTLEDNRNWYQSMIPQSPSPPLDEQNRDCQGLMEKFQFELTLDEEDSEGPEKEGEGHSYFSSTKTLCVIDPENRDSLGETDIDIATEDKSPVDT
Method in brief: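 ACTOne HEK293 cells carry a modified cAMP-gated CNG channel and express endogenous PDE4; plated 1000 cells/well, compounds up to 22.9 uM final. Membrane-potential dye fluorescence (ex 535/em 590) was read; parental cells received 10 uM forskolin + 100 uM RO 20-1724.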

[5] = Confirmation and Secondary Assay for Modulators of Hemoglobin Beta Chain Splicing at IVS2 654 locus (AID 910);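 also: HeLa cells stably carrying EGFP split by mutant beta-globin IVS2-654 intron; per-well total GFP intensity by laser scanning cytometry after 2-day treatment; % of control where 0% means no effect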
Method in brief: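 Readout: per-well total peak green fluorescence (488 nm ex, 500–520 nm em) from objects 5–250 µm, reflecting correct splicing of an EGFP-654 reporter. Compounds were applied for 2 days at 37 °C to overnight-plated HeLa EGFP-654 cells; controls were DMSO and 500 nM IVS2-654 PNA.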

[6] = Confirmation and Secondary Assay for Modulators of Hemoglobin Beta Chain Splicing at IVS2 705 locus (AID 930);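 also: HeLa cells stably expressing the EGFP-705 splicing reporter; GFP fluorescence per well restored by corrected splicing of the IVS2-705 intron in EGFP; % of control where 0% means no effect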
Method in brief: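 Splice-correction reporter: EGFP cDNA split by beta-globin intron 2 bearing the 705 mutation, stably in HeLa. Compound incubation 2 days, 37C; fluorescent objects 5-250 µm summed per well.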

[7] = qHTS Assay for Lipid Storage Modulators (AID 1519; calls by dose curve; as to activity change, negative = inhibition: % is scaled to controls: 0 for no effect and ±100 for the full control effect); details: Drosophila S3 cells, BODIPY lipid droplet/cell ratio, laser cytometry, cells loaded with oleic acid
Method in brief: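 Cells seeded at 5,000 per well were treated with compounds over a concentration series and loaded with oleic acid (400 uM, as added). Lipid droplet fluorescence (488 nm excitation, 500-530 nm channel) was read by laser-scanning cytometry and normalized to 20 uM Triacsin C.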

[8] = target: Ubiquitin carboxyl-terminal hydrolase 1 (Homo sapiens) (UniProt O94782); assay: Inhibitors of USP1/UAF1: Pilot qHTS (AID 504865);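 also: rhodamine fluorescence freed from ubiquitin-rhodamine substrate followed over time; top concentration of the series differs between compounds; % is scaled to controls: 0 for no effect and ±100 for the full control effect; nearly all actives have a fitted effect of over 35% in size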
Sequence of Ubiquitin carboxyl-terminal hydrolase 1 (Homo sapiens) (O94782 whole entry, looked up): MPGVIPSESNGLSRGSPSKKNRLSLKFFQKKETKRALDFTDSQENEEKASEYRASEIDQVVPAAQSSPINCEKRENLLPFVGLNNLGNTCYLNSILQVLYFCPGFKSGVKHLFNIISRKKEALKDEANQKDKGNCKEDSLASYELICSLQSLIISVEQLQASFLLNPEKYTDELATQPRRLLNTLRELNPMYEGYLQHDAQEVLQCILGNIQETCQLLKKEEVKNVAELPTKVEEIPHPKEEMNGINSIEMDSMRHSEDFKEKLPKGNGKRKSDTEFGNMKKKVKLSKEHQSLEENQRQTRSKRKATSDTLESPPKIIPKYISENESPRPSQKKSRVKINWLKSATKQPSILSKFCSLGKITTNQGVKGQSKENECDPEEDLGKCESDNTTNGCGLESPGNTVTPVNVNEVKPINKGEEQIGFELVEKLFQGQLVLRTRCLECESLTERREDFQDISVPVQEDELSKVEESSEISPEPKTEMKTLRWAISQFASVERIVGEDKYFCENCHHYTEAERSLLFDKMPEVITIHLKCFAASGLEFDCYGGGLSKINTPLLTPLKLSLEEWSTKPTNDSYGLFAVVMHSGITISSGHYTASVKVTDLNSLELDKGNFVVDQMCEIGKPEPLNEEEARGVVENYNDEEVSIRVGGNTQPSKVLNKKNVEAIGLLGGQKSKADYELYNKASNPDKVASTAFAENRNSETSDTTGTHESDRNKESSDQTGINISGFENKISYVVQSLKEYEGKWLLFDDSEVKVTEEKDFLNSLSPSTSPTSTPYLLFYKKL
Method in brief: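 USP1/UAF1 complex at 1 nM preincubated 15 min at room temperature with compound, then Ub-Rho substrate added at 150 nM final. Fluorescence (480/540 nm) read kinetically in 50 mM HEPES pH 7.8, 0.5 mM EDTA, 1 mM TCEP, 0.1 mg/ml BSA, 0.01% Tween-20.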

[9] = target: DNA dC->dU-editing enzyme APOBEC-3G (Homo sapiens) (UniProt Q9HC16); assay: qHTS for inhibitors of Vif-A3G interactions: Validation (AID 588379); also: 0% is about no effect
Sequence of DNA dC->dU-editing enzyme APOBEC-3G (Homo sapiens) (Q9HC16 whole entry, looked up): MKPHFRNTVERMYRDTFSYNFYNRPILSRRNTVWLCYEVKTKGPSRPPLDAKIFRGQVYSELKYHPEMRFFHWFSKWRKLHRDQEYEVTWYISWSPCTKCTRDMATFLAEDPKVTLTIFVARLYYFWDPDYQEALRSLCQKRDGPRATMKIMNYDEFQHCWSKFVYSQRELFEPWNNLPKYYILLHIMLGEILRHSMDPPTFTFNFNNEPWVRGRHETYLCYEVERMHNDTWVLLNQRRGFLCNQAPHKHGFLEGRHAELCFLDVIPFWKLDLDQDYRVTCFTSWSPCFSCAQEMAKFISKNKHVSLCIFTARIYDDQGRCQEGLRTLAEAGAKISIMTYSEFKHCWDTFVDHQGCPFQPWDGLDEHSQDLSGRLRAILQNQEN
Method in brief: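 Yellow fluorescence (Ex 488, Em 500-530) of Vif-coexpressing HeLa A3G-eYFP cells, scanned by Acumen cytometer, reports blocked A3G degradation. Cells plated at 700/well overnight at 37 deg C before compound addition, then a further overnight compound incubation at 37 deg C.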

[10] = tested on: Zika virus NS2B-NS3 protease; assay: Primary screen GU AMC qHTS for Zika virus inhibitors (AID 1347154); also: potency is read from the fitted curve at half-maximal effect; nearly all actives have a fitted effect of over 70% in size
Method in brief: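 Fluorogenic AMC-substrate cleavage by noncovalent NS2B-NS3 protease complex (25 nM, pH 8.0 Tris buffer with Tween 20) followed for 15 minutes at room temperature (~20% conversion). Percent inhibition from ex340/em450 signal change, fitted by 4-parameter Hill equation.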

[11] = tested on: Zika virus NS2B-NS3 protease (linked construct); assay: Primary screen NINDS Rhodamine qHTS for Zika virus inhibitors (AID 1347160); also: % is scaled to controls: 0 for no effect and ±100 for the full control effect; nearly all actives have a fitted effect of over 55% in size
Method in brief: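 Aprotinin served as in-plate control. Conditions: 25 nM linked NS2B-NS3, pH 8.0 Tris buffer, titrated compounds, 15 min preincubation and 15 min reaction with 1.5 microM Rhod110 substrate at room temperature.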

[12] = SW1088 Cancer Cell Toxicity qHTS against the NCATS CANVASS Library (AID 1347350); also: nearly all actives have a fitted effect of over 75% in size
Method in brief: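 Step one: seed 1000 cells per well. Step two: incubate 4 h. Step three: add test compounds in 11 concentrations. Step four: culture 72 h, then add CellTiter-Glo and record luminescence after 15min.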

[13] = COV-362 Cancer Cell Toxicity qHTS against the NCATS CANVASS Library (AID 1347352); also: potency is read from the fitted curve at half-maximal effect
Method in brief: (§1)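 First, 1000 cells go into each well and rest for 4 hours. Next, an 11-point dilution range is pinned in. Plates then incubate 72 hours before CellTiter-Glo addition and luminescence reading.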

[14] = A2780 Cisplatin Sensitive Ovarian Cancer Cell Toxicity qHTS against the NCATS CANVASS Library (AID 1347353); also: potency is read from the fitted curve at half-maximal effect; nearly all actives have a fitted effect of over 60% in size
Method in brief: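 Cells are plated at 750 per well and rest for 4 hours. Compounds are added across eleven concentrations, and incubated 72 hours before ATP is quantified by luminescence.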

[15] = UWB1.289-WTBRCA1 Cancer Cell Toxicity qHTS against the NCATS CANVASS Library (AID 1347354); also: % is scaled to controls: 0 for no effect and ±100 for the full control effect
Method in brief: as §1

[16] = HEK-293 Cancer Cell Toxicity qHTS against the NCATS CANVASS Library (AID 1347355); also: potency is read from the fitted curve at half-maximal effect; nearly all actives have a fitted effect of over 65% in size
Method in brief: as §1

[17] = HEK293 18hr Apoptosis Induction qHTS against the NCATS CANVASS Library (AID 1347357); also: 0% is about no effect
Method in brief: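 HEK293 cells (500/well, DMEM + 10% FBS) treated with an 11-point series for 18 h at 37 degrees C. Caspase-3/7 activity read by Caspase-Glo luminescence after 15 min at room temperature.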

[18] = HPAF-II 12hr Apoptosis Induction qHTS against the NCATS CANVASS Library (AID 1347358); also: 0% is about no effect
Method in brief: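 Cells plated at 500 per well are dosed with compound and incubated 12 hours at 37 degrees C. Caspase-Glo 3/7 reagent is added and, after 15 min at room temperature, luminescence proportional to caspase activity is measured.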

[19] = HEK293 24hr Apoptosis Induction qHTS against the NCATS CANVASS Library (AID 1347359); also: 0% is about no effect
Method in brief: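 Caspase-3/7 activation measured as luminescence from the DEVD-based Caspase-Glo reagent, 15 min at room temperature, following 24-hour compound treatment of HEK293 cells.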

[20] = HEK293 12hr Apoptosis Induction qHTS against the NCATS CANVASS Library (AID 1347361); also: 0% is about no effect
Method in brief: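 HEK293 cells (500/well) were exposed to an 11-point qHTS concentration series for 12 hours at 37 degrees C. Caspase-3/7 activity was then read by DEVD-substrate luciferase luminescence after 15 min at room temperature.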

[21] = target: Luciferin 4-monooxygenase (Photinus pyralis) (UniProt P08659); assay: Firefly luciferase counterscreen qHTS: Assay Interference Panel against the NCATS CANVASS Library (AID 1347363); also: 0% is about no effect
Sequence of Luciferin 4-monooxygenase (Photinus pyralis) (P08659 whole entry, looked up): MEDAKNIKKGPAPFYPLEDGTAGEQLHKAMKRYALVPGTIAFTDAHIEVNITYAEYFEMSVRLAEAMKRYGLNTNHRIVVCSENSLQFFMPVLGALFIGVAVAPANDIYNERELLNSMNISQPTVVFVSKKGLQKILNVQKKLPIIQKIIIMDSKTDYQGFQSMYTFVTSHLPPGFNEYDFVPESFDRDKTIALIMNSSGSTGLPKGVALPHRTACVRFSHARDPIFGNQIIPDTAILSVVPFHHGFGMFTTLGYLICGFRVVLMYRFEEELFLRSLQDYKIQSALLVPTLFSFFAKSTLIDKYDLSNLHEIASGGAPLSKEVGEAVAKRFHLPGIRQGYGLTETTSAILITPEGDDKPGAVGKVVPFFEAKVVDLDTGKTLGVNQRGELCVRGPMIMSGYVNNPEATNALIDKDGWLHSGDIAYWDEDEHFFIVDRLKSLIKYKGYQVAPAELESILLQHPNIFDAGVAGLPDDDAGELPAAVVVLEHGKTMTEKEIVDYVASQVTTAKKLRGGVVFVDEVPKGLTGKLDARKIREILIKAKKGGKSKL
Method in brief: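 Luminescence inhibition readout: compounds (11-point qHTS) sat 15 min at room temperature with substrate mix (0.013 mM luciferin and ATP), then firefly luciferase was added and signal read 5 min later.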

COc1ccc2c(c1)[nH]c1c(C)nccc12
active: Potency [10] 3.36 µM | Potency [13] 38.6 µM | Potency [14] 19.1 µM | Potency [16] 7.62 µM
-9.39% and 13.6%: max response ([7]; measured here: lipid channel max response)
inactive: Potency [1] > 20.6 µM | Potency [2] > 20.6 µM | outcome [3] | Potency [4] | Potency [5] | outcome [6] | activity change, negative = inhibition ([7]; at 25.7 µM (top of the series)) -4.61% | activity change, negative = inhibition ([7]; at 57.5 µM (top of the series)) 2.5% | Potency [8] | Potency [9] | Potency [11] | Potency [12] | Potency [15] | Potency [17] | outcome [18] | Potency [19] | Potency [20] | outcome [21]
-2.86% and 7%: max response ([7]; measured here: cell count channel max response)

From PubChem BioAssay (NCATS)
